Results published in publication PMC10668032, “Altered binding affinity of SIX1-Q177R correlates with enhanced WNT5A and WNT pathway effector expression in Wilms tumor”.
Over roughly 33,000 sequences, “e-score” has its median near -0.05; the highest 2% begin near 0.38. The entries come from a sample that favours the highest values as a whole.

Each sequence was assayed against T1, SIX1-Q177R homeodomain (human, UniProt Q15475 108-198, Q177R) (assay: universal protein binding microarray; Universal all-10-mer PBM (8x60K, AMADID 030236), 300 nM GST-tagged protein, Alexa Fluor 488 anti-GST; buffer, salt, pH and temperature not stated (as in Berger); high values mean tight binding). Details: protein: ivt; tags: N-terminal GST; dsDNA, one strand shown.
T1 sequence: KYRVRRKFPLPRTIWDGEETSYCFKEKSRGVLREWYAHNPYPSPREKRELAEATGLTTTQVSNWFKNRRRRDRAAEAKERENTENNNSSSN
How it was run: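 After in vitro transcription/translation, GST-tagged homeodomains were quantified against a recombinant GST standard curve by anti-GST western blot. They were then placed in duplicate at 300 nM final concentration on universal 'all 10-mer' protein binding microarrays of 8×60K format.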

Sequence	binding signal [E-score]
ATACTACA	0.257 ± 0.011
CCCCCTCA	0.223 ± 0.0246
CACGGCTC	0.154 ± 0.0275
GGGGTCCA	0.268 ± 0.0349
AGGGGTTC	0.193 ± 0.0251
AGGTGTGG	0.371 ± 0.0242
ACTATACG	0.178 ± 0.015
CACCGGTA	0.345 ± 0.00414
ACACGTGT	0.4552 ± 0.00158
CGGGTTCA	0.175 ± 0.04
CACCGGCC	0.251 ± 0.0167
ACCGTGCC	0.179 ± 0.0325
GAGGTATC	0.337 ± 0.00525
GCACCAGA	0.181 ± 0.0305
ATCCGACC	0.153 ± 0.0521
CCAGGTAC	0.2011 ± 0.000495
CACGTGCC	0.225 ± 0.0142
GCGGTACA	0.305 ± 0.00496
ACTTAATG	0.219 ± 0.0268
CCTTGACC	0.172 ± 0.00687
ACCTAGTG	0.232 ± 0.0203
CGGCACCA	0.181 ± 0.0154
TACACAGA	0.152 ± 0.0583
CAAGGACA	0.194 ± 0.0363
ACTCCATG	0.212 ± 0.0247

Sequence	binding signal [E-score]
AGAGCACC	0.202 ± 0.0183
CTACCCCC	0.268 ± 0.0213
AGTAACAC	0.424 ± 0.0116
CCGCGACA	0.241
GGGATCAA	0.189 ± 0.0285
ATATACAC	0.409 ± 0.0246
AGTGTGTC	0.283 ± 0.029
CGTCCTAC	0.182 ± 0.018
AACAGGTG	0.327 ± 0.0196
AAGGAGTA	0.158 ± 0.0662
TACTCCGA	0.211 ± 0.0155
GATCCCAC	0.24 ± 0.0253
GGTTAAAC	0.183 ± 0.0367
ACACTTTC	0.354 ± 0.0256
TCGTGACA	0.329 ± 0.0128
CACGCTAC	0.242 ± 0.0124
CCGGAGTA	0.227 ± 0.00414
GGTGTCTA	0.468 ± 0.0105
ACTCCCCA	0.163 ± 0.025
GTATCCAC	0.287 ± 0.00341
GCTGTACA	0.208 ± 0.0271
ACCCCCCT	0.302 ± 0.0219
ACCCCCGG	0.305 ± 0.0423
AATAGGGG	0.171 ± 0.0238
CTCCGTTC	0.182 ± 0.0356

Sequence	binding signal [E-score]
CACCCCCC	0.341 ± 0.0318
AGAGTATC	0.238 ± 0.0465
TAGTGTGA	0.258 ± 0.0135
ACACTCAT	0.388 ± 0.0116
GTCAAACA	0.1886 ± 0.00104
GACTCCGA	0.198 ± 0.0344
ACACCTGG	0.448 ± 0.00897
CAACGCCA	0.175 ± 0.0166
GCAGTGTA	0.415 ± 0.0107
GCGTTTAC	0.16 ± 0.0218
CACCCAGA	0.189 ± 0.0293
GGACACCC	0.48 ± 0.00768
CGCACACA	0.16 ± 0.0759
AATGATAC	0.212 ± 0.0688
GGGTAATA	0.264 ± 0.00387
TACACCGA	0.4853 ± 0.00441
GTTAAGGA	0.163 ± 0.00211
CCAACACC	0.47 ± 0.00509
AACGTACA	0.185 ± 0.0191
ACATTCGG	0.311 ± 0.0104
CACCGTGC	0.3272 ± 0.00251
CCACCGGA	0.203 ± 0.037
CTCAGCAC	0.185 ± 0.0185
CACCTTAG	0.286 ± 0.00858
ATCCCTAG	0.154 ± 0.00215

Sequence	binding signal [E-score]
GATACCTA	0.3275 ± 0.000891
CACCATTC	0.23 ± 0.0429
CACCAGTC	0.2944 ± 0.00254
CTCCCTAA	0.165 ± 0.0334
GGTATCAC	0.3993 ± 0.00177
CAGAGCAC	0.19 ± 0.0352
ACACACGC	0.267 ± 0.0306
AAGGTGTA	0.461 ± 0.0153
GTGTGCAA	0.252 ± 0.0153
CACGCACA	0.262 ± 0.00327
AGTGTGTA	0.285 ± 0.00827
GCACACCA	0.401 ± 0.0217
AACACTTG	0.336 ± 0.0307
CAGTGTCC	0.374 ± 0.0168
AGTGTATA	0.359 ± 0.0244
CATACACG	0.385 ± 0.00816
CTGGTGCA	0.234 ± 0.0234
CACCAATA	0.276 ± 0.0342
ACACGGCA	0.3737 ± 0.00357
AGACACCT	0.4528 ± 0.0033
CTACACAC	0.297 ± 0.0318
ACCTATAA	0.177 ± 0.008
GGGGTATA	0.274 ± 0.0131
CGGGGTTC	0.201 ± 0.0287
CCCGCCCC	0.1792 ± 0.00129

Sequence	binding signal [E-score]
ATAGGTGC	0.193 ± 0.00788
CTAGTATC	0.161 ± 0.0474
GAACACCC	0.4707 ± 0.00185
AACACACA	0.262 ± 0.0517
CCGGTGCG	0.179 ± 0.0475
CCCAACAA	0.199 ± 0.00812
CACGAAAG	0.16 ± 0.0281
AGAGTACA	0.186 ± 0.00263
ATCGGCAC	0.175 ± 0.0126
AACTCCGG	0.161 ± 0.0108
GATGATAC	0.242 ± 0.0302
CACTAAGA	0.17 ± 0.0243
GTGTCACA	0.462 ± 0.00507
GAGTGCTA	0.152 ± 0.00664
AGAACCCC	0.182 ± 0.0559
AGGTGTCA	0.4862 ± 0.000651
CACTACGC	0.166 ± 0.0306
GTAAGCAC	0.189 ± 0.00735
AGCACCTC	0.178 ± 0.00186
CGGGACAC	0.42 ± 0.00537
CACAGCCG	0.208 ± 0.0273
CCCGAAGG	0.193 ± 0.0115
ATGGACAC	0.419 ± 0.00799
GCGAACAC	0.4086 ± 0.0011
GGGTGTGA	0.429 ± 0.0152

Sequence	binding signal [E-score]
CAGGGTAA	0.21 ± 0.00942
GAGTATCA	0.228 ± 0.0455
TGCGTACA	0.18 ± 0.00951
ACGGTGTG	0.367 ± 0.0153
ACCAGTAC	0.151 ± 0.0205
GGGCGGTA	0.18 ± 0.0297
ACACGGTC	0.4128 ± 0.00131
CCGGTACA	0.224 ± 0.00738
CCCACTCC	0.159 ± 0.0222
GCACCCGC	0.227 ± 0.0318
CATGCACC	0.165 ± 0.0266
GTGTTATA	0.432 ± 0.0299
AAGACACC	0.4713 ± 0.00312
ACCCGGGT	0.377 ± 0.0131
ACACGCGA	0.369 ± 0.00701
CACTCATG	0.244 ± 0.00471
CACCATGG	0.343 ± 0.0218
AGTGTCAT	0.462 ± 0.0172
GGGCGACA	0.156 ± 0.0211
AGCCGGTG	0.282 ± 0.011
GTAGAGTA	0.2533 ± 0.000997
CGACACGA	0.421 ± 0.0189
GGAGTAAA	0.222 ± 0.0733
CAACACCA	0.4741 ± 0.00414
AGTGTGAC	0.359 ± 0.00684

Sequence	binding signal [E-score]
AACCCCGT	0.174 ± 0.0274
CTAGACAC	0.393 ± 0.0124
CGAACACG	0.3556 ± 0.00281
AATGGTGT	0.4746 ± 0.00144
GAGGGGTA	0.277 ± 0.00472
AATCCACA	0.155 ± 0.0214
AGTGTCTA	0.3723 ± 0.00362
CCGACTCG	0.159 ± 0.0511
CTGGTACA	0.21 ± 0.0391
GACCTCAC	0.161 ± 0.0365
GGTCGAAC	0.22817 ± 0.00017
ACGGGTAT	0.277 ± 0.00631
CACCTCAG	0.26 ± 0.0094
CCGCCGTA	0.164 ± 0.00253
AGGGGTTA	0.21 ± 0.0107
CACTAGCC	0.177 ± 0.031
GTACCCCA	0.247 ± 0.0214
CTACACAG	0.161 ± 0.084
CAGGATAC	0.168 ± 0.0209
CGAGTGTA	0.382 ± 0.0327
ACGTAGTG	0.23 ± 0.0205
CTTGACAC	0.42915 ± 0.000184
